# AMA1-RON2 inh = disrupts binding of P. falciparum AMA1 to RON2; 360,000 tested, 0.2% active; AlphaScreen AMA1-biotinylated RON2 peptide binding; Potency, µM (titrated, usually from 58.2 µM), without a hit: at the highest dose activity change, negative = inhibition, hits mostly inhibitors;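 also: 0% = vehicle wells and -100% = peptide control; nearly all actives have a fitted effect of over 45% in size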
#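 AMA1 (3D7) with his tag at 25 nM final met compounds first, then biotinylated RON2 peptide at 25 nM; detection used donor plus acceptor beads, 10 µg/mL apiece, read by AlphaScreen after 30 min at room temperature.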
# NS1 function inh = influenza NS1 inhibition; Potency, µM (doses to about 46.1 µM), inactives show at the top dose activity, positive = more growth; 270,000 tested, 0.4% active; AID 2326; calls by dose curve; also: actives are rising curves; nearly all actives have a fitted effect of over 50% in size
#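 Growth recovery, yeast-based: influenza A NS1 expressed in S. cerevisiae causes slow growth, and suppressors are detected by OD600. The parent strain without NS1 is used as positive control.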
# Pf growth 96h = P. falciparum growth inhibition at 96 hour, primary screen for plastid delayed-death inhibitors | P. falciparum luciferase reporter growth, 96 h | Potency, µM (highest dose often 28.7 µM), for inactives: top-dose activity change, negative = inhibition, hits mostly inhibitors | 320,000 tested, 6.9% active | AID 504834; also: % is scaled to controls: 0 for no effect and ±100 for the full control effect
#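 Plates of compound plus infected erythrocytes (2% hematocrit, 0.05% parasitemia final) incubate 96 hours, 37 C, 5% CO2. Detection reagent added; reduced luminescence from the parasites' luciferase reporter flags inhibition.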
# Pf growth 48h = P. falciparum growth inhibition at 48 hours (one generation); P. falciparum luciferase growth in erythrocytes, 48 h; Potency, µM (top dose mostly 28.7 µM), for inactives: top-dose activity change, negative = inhibition, most hits filed as inhibitors; 310,000 tested, 5.9% active; also: % is scaled to controls: 0 for no effect and ±100 for the full control effect
#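 Luciferase-expressing parasites in RBCs, 2% Hct / 0.1% parasitemia final; RPMI 1640 + 0.5% Albumax; 37 C, 5% CO2, one generation; luminescence read-out, lower signal = inhibition.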
# Sm TGR block = inhibitors of Schistosoma mansoni thioredoxin glutathione reductase; AID 485364; 360,000 tested, 3% active; Potency, µM (top dose mostly 114 µM), inactives show at the top dose activity change, negative = inhibition, hits mostly inhibitors; purified TGR, DTNB reduction, TNB absorbance 405 nm; Q962Y6; also: % is scaled to controls: 0 for no effect and ±100 for the full control effect; nearly all actives have a fitted effect of over 60% in size
#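 First, TGR (20 nM dispensed) and NADPH were mixed with compound. Second, a 15 min room-temperature incubation followed. Third, further NADPH and then DTNB were added to start the reaction. Finally, TNB absorbance was monitored kinetically.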
# Starred values were filed as active, the others as inactive; i = inactive; ? = inconclusive; / = no result given; [ ] = remark or other dose. Hits are enriched below; roughly 11% of the tested compounds scored in any of these assays. Unless noted, calls follow the shape of the dose curve; as a rule, active = well fitted curve in the direction sought with a large enough effect; inconclusive = small, poorly fitted or top-dose-only effect, or another doubt; inactive = no such curve, though single readings can be large; an effect the other way counts as inactive or inconclusive. Potency is read from the fitted curve at half-maximal effect.
SMILES,AMA1-RON2 inh,NS1 function inh,Pf growth 96h,Pf growth 48h,Sm TGR block
COc1ccc(C(=O)NNC(=O)C2CCCN(C3CC(=O)N(c4ccccc4)C3=O)C2)cc1 (stereo not given),96%,-5%,2%,3%,45µM*
O=C(NCc1ccccc1)c1cccnc1,-3%,2%,-3%,10%,5%
COc1ccc(C2Nc3cccc4cccc(c34)N2)cc1,-11%,-1%,6%,?,/
COc1ccc(-c2cc3c(c4c2ccn4C)C2CCC3C2)cc1F (stereo not given),-24%,/,/,/,/
CCCCN(C(=O)c1ccco1)c1nnc(-c2cc(OC)c(OC)c(OC)c2)s1,-16%,-3%,/,1.9µM*,0%
COc1ccc(C(CNC(=O)c2oc3ccccc3c2C)N2CCCC2)cc1 (stereo not given),-4%[11.6 µM],/,9.3µM*,9.3µM*,-6%
COc1ccc(NC(=S)NNS(=O)(=O)c2ccc3ccccc3c2)c(OC)c1,24%,0%,-21%,7%,/
O=C(NC(NC(=S)Nc1ccc(Cl)cc1)C(Cl)(Cl)Cl)c1ccco1 (stereo not given),-13%,20%,21%,10µM*,?
CCC(C)S(=O)(=O)c1oc(-c2cccs2)nc1S(=O)(=O)c1ccccc1 (stereo not given),/,/,/,/,0.71µM*
CN(C)C(=O)c1ccc(SC(=S)NCc2ccccc2)cc1,-4%,/,/,/,/
Cc1cc(C)c(NC(=O)CNC(=O)COC(=O)/C=C/c2cccs2)c(C)c1,-3%,/,4%,13%,20%
C/C(=N\NC(=O)c1cccc(O)c1)c1cccc(NC(=O)c2ccc(F)cc2)c1,64%,-6%,-12%,34%,1%
Cc1ccc(C(=O)Nc2ccccc2C(=O)NCc2ccccc2)cc1,7%,5%,?,?,-18%
C#CCSc1nnc(-c2ccc(C)cc2)o1,-9%,-6%,1.2µM*,i,2%
Nc1nc2c(ncn2[C@@H]2O[C@H](CNCc3ccc(Oc4cc(-n5cccn5)ncn4)cc3)[C@@H](O)[C@H]2O)c(=O)[nH]1,13%,/,/,/,/
O=C(COc1ccc(Cl)cc1)Nc1ccccc1C(=O)OCc1cc(=O)n2ccsc2n1,/,/,/,/,-4%
COC(=O)C1=C(c2cccc(OCc3ccccc3)c2)C[C@@H]2CC[C@H]1N2C(=O)NCc1cccc(OC)c1,-12%,/,4.1µM*,10µM*,7%
COC(=O)C1=C(c2ccc(F)cc2OCc2ccccc2)C[C@@H]2CC[C@H]1N2C(=O)NCc1cccc(OC)c1,-5%,/,?,9.3µM*,-2%
CCc1nc2c(OCc3ccc(C(F)(F)F)cc3)cccn2c1N(C)C(=O)C1CC1,-4%,/,/,/,/
CCCCCCCCCCCCCCCC[n+]1ccc(/C=N/O)cc1,-8%,-1%,1.2µM*,2.3µM*,-19%
COc1ccc(NC(=O)N2CCN(c3cccc(C(F)(F)F)c3)CC2)cc1,7%,-1%,2%[5.75 µM],-7%,7%
C=CCn1c(Cc2cccs2)nnc1SCC(=O)Nc1ccc(C(=O)OCC)cc1,27%,-39%,?,-47%,-2%
CCCC(=O)N1CCN(c2ccc([N+](=O)[O-])c(NC(C)c3ccccc3)c2)CC1 (stereo not given),-11%,-57%,9.3µM*,12µM*,8%
CSc1nnc(-c2cnccn2)n1CCCN1CCCC1=O,2%,-7%,7.4µM*,0%,3%
Cc1ccccc1C1c2[nH]c3ccccc3c2C[C@H]2C(=O)N(c3ccccc3C(=O)NCCN3CCOCC3)C(=O)N12 (stereo not given in full),-16%,6%,?,?,2%
SMILES,AMA1-RON2 inh,NS1 function inh,Pf growth 96h,Pf growth 48h,Sm TGR block
COc1ccc(C(=O)O)cc1S(=O)(=O)Nc1ccc2cn[nH]c2c1,12%,/,/,/,/
CC1Cc2ccccc2N1C(=O)c1cc2cccnc2n(C)c1=O (stereo not given),15%,/,-22%,35%,3%
CN(Cc1ccccn1)C(=O)CC1C(=O)NCCN1Cc1cccc(Oc2ccccc2)c1 (stereo not given),11%,3%,?,-21%,50µM*
O=C(Nc1ccccc1-c1nnc(SCc2ccc(Cl)cc2)o1)c1ccccc1,-2%,-2%,0%,13µM*,-4%
Cc1cc(C)cc(OCC(=O)Nc2nc(-c3cccnc3)cs2)c1,-1%,5%,15µM*,?,-3%
CCOc1ccccc1-n1c(SCC(=O)NC(C)(C)C)nnc1-c1ccoc1C,-13%,4%,?,13µM*,-8%
COc1ccc(CCNC(=O)CCn2c(=O)c3ccccc3n(Cc3ccccc3F)c2=O)cc1OC,/,/,/,/,-6%
CCOc1cccc(NC(=O)/C(C#N)=C/c2cccnc2)c1,-1%,-6%,-3%,-11%,-28%
Cc1cccc(-n2nc3c(c2NC(=O)c2ccco2)CS(=O)C3)c1C (stereo not given),-7%,/,?,22%,0%
O=C(N1CCN(c2ccccn2)CC1)C(Cl)(Cl)Cl,2%,23%,2%,9.3µM*,2%
Cc1[nH]c2ccccc2c1C(=O)CN1CCC2(CC1)OCCO2,22%,-6%,0%,0.93µM*,45µM*
Cc1cc(=O)oc(C)c1C(=O)NCC(C)C,-3%,4%,4%,14%,0%
N#C/C(=C\c1ccccc1Br)C(=O)NC1CC1,-8%,10%,1.5µM*,-18%,-21%
Cn1c(=O)c2c(nc(CN3CCN(C(=O)c4ccco4)CC3)n2CCCc2ccccc2)n(C)c1=O,-6%,0%,7.4µM*,/,?
CN(Cc1ccccn1)C(=O)CC1C(=O)NCCN1Cc1ccc(F)cc1Cl (stereo not given),76%,-11%,4%,15%,45µM*
CCOC(=O)C1=C(C)N(c2ccccc2)C(=O)/C1=C\c1ccco1,-27%,-8%,?,20%,45µM*
CN(C1=C(NC(=O)c2ccccc2)C(=O)c2ccccc2C1=O)C1CCS(=O)(=O)C1 (stereo not given),-6%,8%,5.2µM*,4.7µM*,?
O=C(Cn1ncc2c(=O)oc3ccccc3c21)NCCC1=CCCCC1,11%,-8%,9.3µM*,-8%,5%
Cc1ccc(CNC2=NCCS2)cc1,3%,2%,3.3µM*,?,4%
